These results are taken from PubChem BioAssay (Tox21).

The assay concerns the target Gonadotropin-releasing hormone receptor (Homo sapiens) (UniProt P30968). Kind of assay: Human gonadotropin-releasing hormone receptor (GnRHR) small molecule agonists, calcium flux assay in GnRHR-HEK293 cells (AID 1920063). Further: nearly all actives have a fitted effect of over 35% in size. The gist of the method: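 Fluorescence kinetics (480 nm excitation, 540 nm emission; 3 min, 1 s steps) report calcium mobilisation in human GnRHR-HEK293 cells in agonist mode. Dye incubation: 1 h, 37 C.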
For orientation: Calcium flux is commonly read through the fluorescence of an indicator in the cells.

Values joined by “and” are separate entries in the source; they are usually repeats but may differ in a detail not shown here. Identical values can stand only once. Active and inactive are the calls of the source. Where a call stands in place of a potency, no number is given. The call rests on the fitted dose curve.
Potency means the concentration at half of the fitted maximal effect.

Chain of Gonadotropin-releasing hormone receptor (Homo sapiens) (P30968 whole entry, looked up): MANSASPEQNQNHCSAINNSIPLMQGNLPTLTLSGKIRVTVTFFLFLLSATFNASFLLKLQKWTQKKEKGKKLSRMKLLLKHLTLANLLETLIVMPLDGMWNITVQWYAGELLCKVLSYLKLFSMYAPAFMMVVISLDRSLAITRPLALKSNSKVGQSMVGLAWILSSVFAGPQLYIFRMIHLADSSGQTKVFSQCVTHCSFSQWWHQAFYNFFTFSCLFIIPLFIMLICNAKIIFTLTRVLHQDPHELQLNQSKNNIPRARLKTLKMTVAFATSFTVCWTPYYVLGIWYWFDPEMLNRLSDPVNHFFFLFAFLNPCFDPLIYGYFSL

Consider `Nc1nc(=S)c2[nH]cnc2[nH]1`, for which the Potency entry was “inactive”.
For `O=c1c(O)c(-c2ccc(O)cc2)oc2cc(O)cc(O)c12`, the Potency entry was “inactive”.
Regarding `CNC(=O)Oc1ccc2c(c1)[C@]1(C)CCN(C)[C@@H]1N2C`, the Potency result was “inactive”.
On to `CCCCCCOC(C)=O`, for which the Potency result was “inactive”.
The same measure for `Cc1ncc([N+](=O)[O-])n1C`: “inactive”.
Regarding `COc1cc([C@H]2Oc3cc([C@H]4Oc5cc(O)cc(O)c5C(=O)[C@@H]4O)ccc3O[C@@H]2CO)ccc1O`, the Potency entry was “inactive”.
In the case of `OCc1cccnc1` it was “inactive”; in that of `O=Nc1ccc(O)cc1`, “inactive”.
The same measure for `CC(O)COc1ccccc1` (stereo not drawn): “inactive”; for `NCCN`: “inactive”; for `O=C(O)CCCCC1CCSS1` (stereo not drawn): “inactive”.
As for `Cc1ccc(C)c(OCCCC(C)(C)C(=O)O)c1`, the Potency result was “inactive”.
Turning to `COc1cc(NC(=O)CC(C)=O)c(OC)cc1Cl`, the Potency result was “inactive”.
Regarding `CCCCCCCCCCCCc1ccccc1O`, the Potency result was “inactive”.
In the case of `O=C(O)C1=NN(c2ccc(S(=O)(=O)O)cc2)C(=O)C1`, the Potency result is “inactive”.
Regarding `C[C@]12CC[C@@H]3c4ccc(O)cc4C[C@@H](CCCCCCCCCS(=O)CCCC(F)(F)C(F)(F)F)[C@H]3[C@@H]1CC[C@@H]2O` (stereo partly drawn), the Potency result is “inactive”.
The same measure for `CCN=c1cc2oc3cc(NCC)c(C)cc3c(-c3ccccc3C(=O)OCC)c-2cc1C`: 12.3 µM (active) and 7.76 µM (active).
Consider `COc1cc(C=O)ccc1O`, for which the Potency entry was “inactive”.
For the compound `CCCCC(CC)C(=O)O` (stereo not drawn), the Potency result is “inactive”.
Turning to `CCC(C)(O)CCCC(C)C` (stereo not drawn), the Potency result was “inactive”.
For `CS(=O)(=O)OCCCCOS(C)(=O)=O`, the Potency entry is “inactive”.
The same measure for `O=S(=O)(O)c1ccc2nc(-c3ccccc3)[nH]c2c1`: “inactive”; for `[O-]/[N+](=N\O)c1ccccc1`: “inactive”.
With `NC1CCCCC1`, the Potency entry is “inactive”.
In the case of `CCCCOCCOCCSC#N`, the Potency entry is “inactive”.
Regarding `CC(O)C(=O)O` (stereo not drawn), the Potency entry was “inactive”.
On to `CC1(C)S[C@@H]2[C@H](NC(=O)[C@H](N)c3ccccc3)C(=O)N2[C@H]1C(=O)O`, for which the Potency entry was “inactive”.
In the case of `Cc1cccc(O)c1` it was “inactive”; in that of `CC1=CC[C@H]2C[C@@H]1C2(C)C`, “inactive”.
Turning to `NCCN1CCNCC1`, the Potency entry was “inactive”.
For the compound `CCc1cccc(C)c1N`, the Potency result was “inactive”.
Take `COc1ccc(NC(C)=O)cc1N`: the Potency result is “inactive”.
Consider `Cc1c(C(N)=O)cc([N+](=O)[O-])cc1[N+](=O)[O-]`, for which the Potency entry was “inactive”.
For the compound `O=C1CCCC1`, the Potency result is “inactive”.
As to `OC[C@H]1O[C@@H](Oc2ccc(O)cc2)[C@H](O)[C@@H](O)[C@@H]1O`, the Potency result was “inactive”.
For the compound `Clc1cc(Cl)c(Cl)cc1Cl`, the Potency result is “inactive”.
Take `CC1Cc2ccccc2N1NC(=O)c1ccc(Cl)c(S(N)(=O)=O)c1` (stereo not drawn): the Potency result was “inactive”.
Consider `O=C1CCc2ccccc2O1`, for which the Potency result was “inactive”.
In the case of `O=c1c(O)c(-c2ccc(O)c(O)c2)oc2cc(O)cc(O)c12` it was “inactive”; in that of `CCCCCCCCO`, “inactive”.
Take `O=c1cc[nH]c(=O)[nH]1`: the Potency result was “inactive”.
In the case of `COc1ccc(Nc2ccccc2)c(C)c1` it was “inactive”; in that of `O=C1CCCCCN1`, “inactive”.
With `CNC[C@H](O)c1cccc(O)c1`, the Potency entry was “inactive”.
With `CCNC(=S)NCC`, the Potency result was “inactive”.
For the compound `O=c1ccc2ccccc2o1`, the Potency entry was “inactive”.
Consider `C=C(C)C(N)=O`, for which the Potency result is “inactive”.
`CN(C)C(=O)Nc1ccc(Cl)c(Cl)c1`: the Potency result is “inactive”.
